# Where a name gives a salt, the structure may show the parent alone.
# Experiments:
# Conditions in all cases: 20 µM; incubation time: 27 h, anaerobic, 37 °C;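 for the amine columns active = adjusted P below 0.05 in both replicates with a change the same way and a mean fold change under 0.8 or over 1.25; inactive = the rest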
# [1] = tested on: Clostridium sporogenes DSM 1664; test: growth (OD595) fold change vs plate DMSO controls (fold change (ratio)); higher = more growth
# Summary of the method: (§1)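 Each value is the mean of 2 biological replicates, and fold changes above 1.5 were set to NA. The underlying readings were taken at 595 nm from shaken anaerobic mGAM cultures in 96-well plates after 27 h at 37 °C. They were blank-subtracted, corrected for compound background using 20 µM compound solutions in water, and converted to OD with a calibration factor of 5. Growth is the fold change relative to the median of the plate DMSO controls.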
# [2] = tested on: Escherichia coli IAI1; test: as above
# Summary of the method: as §1
# [3] = tested on: Klebsiella aerogenes DSM 30053; test: as above
# Summary of the method: as §1
# [4] = tested on: Ruminococcus gnavus DSM 108212; test: as above
# Summary of the method: as §1
# [5] = tested on: Klebsiella aerogenes DSM 30053; test: fold change of Histamine concentration vs plate DMSO controls (fold change (ratio)); higher = more amine produced, active = hit call of the paper (significant change in both replicates, either direction)
# Summary of the method: (§2)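 Amine values are fold changes relative to DMSO-only wells on the same plate. They derive from 27 h, 37 °C anaerobic mGAM cultures of four gut bacterial strains in 80 µL wells, dosed at 20 µM final, or 50 µM final for sweeteners. Extraction of the whole culture, LC–triple-quadrupole MS in dynamic MRM mode, external calibration curves and within-batch drift correction were used, with 2 biological replicates averaged.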
# [6] = tested on: Clostridium sporogenes DSM 1664; test: fold change of Tryptamine concentration vs plate DMSO controls (fold change (ratio)); higher = more amine produced, active = hit call of the paper (significant change in both replicates, either direction)
# Summary of the method: as §2
# [7] = tested on: Ruminococcus gnavus DSM 108212; test: as above
# Summary of the method: as §2
# [8] = tested on: Escherichia coli IAI1; test: fold change of Putrescine concentration vs plate DMSO controls (fold change (ratio)); higher = more amine produced, active = hit call of the paper (significant change in both replicates, either direction)
# Summary of the method: as §2
# [9] = tested on: Klebsiella aerogenes DSM 30053; test: as above
# Summary of the method: as §2
# [10] = tested on: Escherichia coli IAI1; test: fold change of Cadaverine concentration vs plate DMSO controls (fold change (ratio)); higher = more amine produced, active = hit call of the paper (significant change in both replicates, either direction)
# Summary of the method: as §2
# [11] = tested on: Klebsiella aerogenes DSM 30053; test: as above
# Summary of the method: as §2
# [12] = tested on: Ruminococcus gnavus DSM 108212; test: fold change of 2-Phenylethylamine concentration vs plate DMSO controls (fold change (ratio)); higher = more amine produced, active = hit call of the paper (significant change in both replicates, either direction)
# Summary of the method: as §2
SMILES,growth [1],growth [2],growth [3],growth [4],fold change of Histamine concentration [5],fold change of Tryptamine concentration [6],fold change of Tryptamine concentration [7],fold change of Putrescine concentration [8],fold change of Putrescine concentration [9],fold change of Cadaverine concentration [10],fold change of Cadaverine concentration [11],fold change of 2-Phenylethylamine concentration [12]
COc1cc(C)c(C(=O)c2c(OC)ccc(Br)c2C)c(OC)c1OC,1.04,1.05,1.04,1.1,0.967 (inactive),0.978 (inactive),1.01 (inactive),1.02 (inactive),1.02 (inactive),1.07 (inactive),1.01 (inactive),1 (inactive)
C1=Cc2cccc3cccc1c23 [Acenaphthylene],0.849,1.03,0.96,1.15,1.02 (inactive),0.962 (inactive),0.991 (inactive),1.02 (inactive),1 (inactive),1.02 (inactive),0.985 (inactive),0.996 (inactive)
CN(C)C(CSS(=O)(=O)O)CSS(=O)(=O)O,1.11,0.998,0.99,0.931,1.01 (inactive),0.933 (inactive),1.02 (inactive),1.04 (inactive),0.999 (inactive),1.02 (inactive),0.988 (inactive),0.987 (inactive)
CCN[C@@H](C)Cc1cccc(C(F)(F)F)c1 [Dexfenfluramine hydrochloride],1.03,1.05,1.1,0.954,0.833 (inactive),1.28 (inactive),1.07 (inactive),1.02 (inactive),0.95 (inactive),0.869 (inactive),1.06 (inactive),1.16 (inactive)
COc1ccc(C(CN(C)C)C2(O)CCCCC2)cc1 (configuration not stated) [Venlafaxine],0.902,0.974,0.983,1.1,1.04 (inactive),0.942 (inactive),1.01 (inactive),1.04 (inactive),1 (inactive),0.819 (inactive),0.974 (inactive),1.06 (inactive)
NCC(CC(=O)O)c1ccc(Cl)cc1 (configuration not stated) [Baclofen],1.11,1.17,1,1.33,1.04 (inactive),1.06 (inactive),1.1 (inactive),1.09 (inactive),0.988 (inactive),1 (inactive),1.03 (inactive),1.11 (inactive)
CN1C(=O)CCS(=O)(=O)C1c1ccc(Cl)cc1 (configuration not stated) [Chlormezanone],1.13,0.97,1.02,0.846,1 (inactive),0.944 (inactive),1.05 (inactive),0.986 (inactive),1.01 (inactive),0.984 (inactive),1.01 (inactive),1.06 (inactive)
CCCCc1c(C)nc(NCC)nc1OS(=O)(=O)N(C)C,0.862,1.04,0.957,0.952,1.03 (inactive),1.06 (inactive),0.959 (inactive),0.985 (inactive),0.995 (inactive),1.01 (inactive),0.998 (inactive),0.996 (inactive)
N#Cc1c(Cl)c(Cl)c(Cl)c(C#N)c1Cl,0.937,1.02,0.925,0.962,1.03 (inactive),0.995 (inactive),0.853 (inactive),1 (inactive),0.995 (inactive),1.08 (inactive),0.991 (inactive),0.804 (inactive)
O=P(Oc1ccccc1)(Oc1ccccc1)Oc1ccccc1 [Triphenyl PO4],0.98,1.03,1.02,1.04,0.998 (inactive),1.16 (inactive),0.971 (inactive),1.01 (inactive),0.842 (inactive),0.993 (inactive),1.14 (inactive),0.995 (inactive)
COc1ccc(Cc2nccc3cc(OC)c(OC)cc23)cc1OC [Papaverine hydrochloride],1.17,1.02,1.08,0.848,0.961 (inactive),1 (inactive),0.99 (inactive),0.964 (inactive),0.992 (inactive),1.22 (inactive),1.02 (inactive),1.06 (inactive)
O=C(NC(=O)c1c(F)cccc1F)Nc1ccc(OC(F)(F)C(F)OC(F)(F)F)c(Cl)c1 (configuration not stated),0.972,1.03,1.01,0.995,0.951 (inactive),0.981 (inactive),1.01 (inactive),1.01 (inactive),0.928 (inactive),0.872 (inactive),1.01 (inactive),0.957 (inactive)
C[C@@H]1[C@@H](c2ccc(Cl)cc2)SC(=O)N1C(=O)NC1CCCCC1,1.01,1.08,1.07,1,0.918 (inactive),0.989 (inactive),0.913 (inactive),0.955 (inactive),1.03 (inactive),0.972 (inactive),1.02 (inactive),0.882 (inactive)
O=[N+]([O-])/N=C1\NCCN1Cc1ccc(Cl)nc1,1.04,0.975,0.996,0.979,0.986 (inactive),1.01 (inactive),0.989 (inactive),0.964 (inactive),0.998 (inactive),0.98 (inactive),0.998 (inactive),1 (inactive)
C=CC[C@]1(O)CC[C@H]2[C@@H]3CCC4=CCCC[C@@H]4[C@H]3CC[C@@]21C [Allylestrenol],1.01,1.01,1.06,1.09,0.993 (inactive),1.03 (inactive),1.01 (inactive),0.977 (inactive),0.992 (inactive),0.924 (inactive),1.02 (inactive),1.1 (inactive)
OC(c1ccccc1)(c1ccccc1)C1CCNCC1 [Azacyclonol],1.09,1.01,1.01,1.1,1.06 (inactive),1.02 (inactive),1.07 (inactive),1.02 (inactive),1.01 (inactive),0.849 (inactive),1 (inactive),1.06 (inactive)
C[C@]12C/C(=C/O)C(=O)C[C@@H]1CC[C@@H]1[C@@H]2CC[C@@]2(C)[C@H]1CC[C@]2(C)O [Oxymetholone],1.21,1.01,1,1.16,0.984 (inactive),0.861 (inactive),0.223 (active),1.02 (inactive),1.02 (inactive),1 (inactive),1.01 (inactive),0.271 (active)
CNC(=O)Oc1cccc(/N=C/N(C)C)c1,0.913,0.992,0.988,1.04,1.02 (inactive),1.04 (inactive),0.993 (inactive),0.96 (inactive),1 (inactive),1.02 (inactive),1 (inactive),0.934 (inactive)
CCCC[N+]1(C)[C@@H]2C[C@@H](OC(=O)[C@H](CO)c3ccccc3)C[C@H]1[C@@H]1O[C@@H]12 (some centres not stated) [N-Butylscopolammonium bromide],0.954,1.22,0.974,1.06,1.03 (inactive),0.921 (inactive),0.946 (inactive),1.27 (inactive),1.01 (inactive),0.975 (inactive),0.99 (inactive),0.913 (inactive)
O=C(CCCN1CCC(n2c(=O)[nH]c3ccccc32)CC1)c1ccc(F)cc1 [Benperidol],1.07,0.943,0.941,0.827,1 (inactive),1.01 (inactive),1.03 (inactive),0.998 (inactive),1.02 (inactive),1.02 (inactive),1.02 (inactive),1.05 (inactive)
C=CCC1(CC(C)C)C(=O)NC(=O)NC1=O [Butalbital],1.07,1.04,0.966,0.589,1.01 (inactive),1 (inactive),1 (inactive),0.995 (inactive),1.01 (inactive),1.02 (inactive),0.997 (inactive),1 (inactive)
